Test results taken from PubChem BioAssay AID624263 (National Center for Advancing Translational Sciences (NCATS), 2012).
The campaign covered roughly 410,000 compounds. About 820 (0.2%) were called active. About 2% were inconclusive and are not listed. The entries come from a sample that favours actives as a whole. Unmarked numbers belong to inactive results. Calls come from the whole dose curve; as a rule, active = well fitted activation curve with a large enough effect; inconclusive = small, poorly fitted or top-dose-only effect; inactive = flat fitted curve, though single readings scatter; cell line not stated here.

Test: A Quantitative High throughput Screen to Identify Chemical Modulators of PINK1 Expression; note: nearly all actives have a fitted effect of over 65% in size; for activation (PINK1 increase): % of control where 0% means no effect
Conditions: PINK1 immunofluorescence, high-content cytometry, 24 h; series mostly up to 76.6 µM; activation (PINK1 increase): at the top concentration
Method in brief: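 Compound titrations (5 concentrations, 24 h) on a stable cell line; DMSO and CCCP controls. Endpoint: fixed-cell PINK1 immunofluorescence with mitochondrial, cell and nuclear markers, scanned by microplate cytometer.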
Potency is the fitted concentration of half-maximal effect.

Structure (SMILES) | activation (PINK1 increase) | Potency
O=C(NCc1cc(C(F)(F)F)cc(C(F)(F)F)c1)C1CC(c2cccc(F)c2)=NO1 (centres undefined) | 9.67% | –
FC(F)(F)c1cccc(-c2cn[nH]c2C2CCCN(Cc3cccn3-c3ccccn3)C2)c1 (centres undefined) | 1.02% | –
Cc1cccc(CNC(=O)c2cnn(-c3nccc(-c4ccccc4F)n3)c2C2CC2)n1 | -0.292% | –
CCCCn1c(SCC(=O)NCCc2ccc(OC)c(OC)c2)nc2c1c(=O)n(C)c(=O)n2C | – | 3.98 µM (active)
Cn1nccc1C(=O)NCC1CCC2(CCN(Cc3c(O)ccc4ccccc34)CC2)O1 (centres undefined) | -0.145% | –
COc1ccc(CN2CCOc3c(cc(-c4ncc(C(F)(F)F)cc4Cl)cc3OCC3CCCO3)C2)c(O)c1 (centres undefined) | 0.559% | –
CN(C)C(=O)[C@@H]1C[C@@H](Sc2nc3ccccc3[nH]2)CN1Cc1ccc(Cl)cc1 | -0.905% | –
COC(=O)c1c(OCc2ccc(F)cc2)cc(=O)n2c1CCN(Cc1ccc3cccnc3c1)CC2 | 0.408% | –
CCc1cccc(NC(=S)N(CCN(C)C)C2CCN(C(C)C)CC2)c1 | -1.23% | –
C=C1C=C(C)n2ncc(C(=O)Nc3ccccc3O)c2N1 | 1.83% | –
CN1CCCCCC1C(=O)NCCN1Cc2ccccc2OC(c2ccsc2)C1 (centres undefined) | -0.383% | –
Cc1cc(C)cc(CN2CCc3nnc(C(NS(C)(=O)=O)C(C)C)n3CC2)c1 (centres undefined) | -0.82% | –
CN1CCN(c2ncc3nc(-c4ccc(Cl)cc4)c(=O)n(-c4ccccc4)c3n2)CC1 | 3.94% | –
COc1cc(OC)c(/C=C/c2ccnc3ccccc23)c(OC)c1 | 8.99% | –
COc1ccc2c(c1)CCc1cnc(-n3ncc(C(=O)NCCN4CCOCC4)c3C)nc1-2 | 1.37% | –
CC(C)c1cc(C(=O)N2CCOc3ccc(CN4CCC(Oc5cccnc5)CC4)cc3C2)n[nH]1 | 0.462% | –
CNCCCOc1cc2nc(N3CCCN(C)CC3)nc(NC3CCN(C)CC3)c2cc1OC | 0.921% | –
COc1ccc(CN2CCC3(CCC(CNC(=O)c4ccco4)O3)CC2)cc1OC (centres undefined) | 1.17% | –
O=C1CCN(Cc2ccc(-c3ccccc3)cc2)CCN1Cc1ccccn1 | 0.935% | –
OC(CBr)C[n+]1cccc2cc(Br)ccc21 (centres undefined) | -0.654% | –
Cc1ccnc(SCC(=O)Nc2cccc(S(=O)(=O)N3CCOCC3)c2)n1 | 1.18% | –
O=C(Nc1ccc(N2CCN(C(=O)c3ccccc3)CC2)c(Cl)c1)c1cccnc1 | -3.19% | –
COc1ccc(CN(C)CCn2cc(C(=O)N3CCSCC3)nn2)cc1C | -0.0428% | –
Nc1ccc(/C=C/c2ccnc3ccccc23)c([N+](=O)[O-])c1 | 13.3% | –
Cc1ccc(C)c(NC(=S)NCC(c2cccnc2)N2CCOCC2)c1 (centres undefined) | -1.64% | –
COCCCNC(=O)/C(C#N)=C/c1c(N2CCCCCC2)nc2ccccn2c1=O | 0.655% | –
COc1ccccc1CNc1ncncc1-c1cccnc1 | -0.566% | –

Structure (SMILES) | activation (PINK1 increase) | Potency
COc1ccc(OC)c2sc(N3CCN(C(=O)C4COc5ccccc5O4)CC3)nc12 (centres undefined) | -0.0279% | –
O=c1c(CN2CCOc3ccc(CN4CCC(Oc5cccnc5)CC4)cc3C2)coc2ccccc12 | -0.312% | –
Cc1ccc(C(=O)Nc2cccc(-c3nc(CNC(=O)c4ccccc4-n4cccn4)c(C)o3)c2)s1 | 1.36% | –
Cc1ccc(S(=O)(=O)NCCN2CCOCC2)cc1C | – | 14.1 µM (active)
COc1cc2nc(N3CCCN(C)CC3)nc(NC3CC3)c2cc1OC | 1.39% | –
CCS(=O)(=O)Nc1cc(C(=O)N2C[C@@H](C)O[C@@H](C)C2)c2c(c1)nc(-c1ccccc1)n2C | 0.73% | –
CCOC(=O)N1CCN(Cc2ccc3c(c2)CN(C(=O)c2cccc(-n4cccn4)c2)CCO3)CC1 | -0.805% | –
C=CCN(CC=C)S(=O)(=O)c1ccc(C(=O)Nc2sc3c(c2C(N)=O)CCCCC3)cc1 | – | 10 µM (active)
COC(=O)c1sc(NC(=O)c2csc3c2CCCC3)nc1C | – | 10 µM (active)
O=C(NN=Cc1ccccc1O)NN=Cc1ccccc1O | – | 0.891 µM (active)
COCCn1c(=O)c(-c2ccc(OC)cc2)nc2cnc(Oc3cccc(Cl)c3)nc21 | 1.63% | –
CC1(C(=O)NCCc2c[nH]c3ccccc23)C=CC2(CCCCC2)N1C(=O)c1ccccc1 (centres undefined) | -0.269% | –
Cc1ccc(NC(=O)CCC(=O)N2CCC(c3ccccc3)=N2)cc1S(=O)(=O)N1CCCCC1 | – | 11.2 µM (active)
CN1CCN(/[N+]([O-])=N/Oc2ccc([N+](=O)[O-])cc2[N+](=O)[O-])CC1 | -0.224% | –
Cc1cc(C2=NNC(=Nc3ccc(S(=O)(=O)N4CCOCC4)cc3)SC2)c(C)n1CC1CCCO1 (centres undefined) | – | 35.5 µM (active)
Cc1cnc(C)c(-c2cc(F)c3c(c2)CC(CNC(=O)c2cccc(Cn4cccn4)c2)O3)n1 (centres undefined) | 0.0853% | –
O=C(NCCCNc1ccc([N+](=O)[O-])cc1Cl)c1ccccc1F | -0.842% | –
CCOc1ccc(CCNC(=O)c2csc3c2CCCCC3)cc1 | 2.82% | –
Cn1c(SCC(=O)Nc2cccc(O)c2)nnc1-c1ccc(S(=O)(=O)N2CCOCC2)cc1 | – | 14.1 µM (active)
C=CCn1c(C)cc(C2=NNC(=NCC)SC2)c1C | 0.36% | –
C=C[C@](C)(O)CCC1C(=C)CCC2[C@@](C)(CO)CCC[C@@]12C (some centres undefined) | 6.03% | –
CCCOc1ccc(F)cc1-c1cc(C(=O)Nc2ccc(F)c(Cl)c2)[nH]n1 | – | 39.8 µM (active)
COc1ccc(S(=O)(=O)N2CCC(C(=O)NCc3ccco3)CC2)cc1C | -0.254% | –
S=c1[nH]c(=S)c2n[nH]nc2[nH]1 | 0.817% | –
COc1ccc(CCNC(=O)CCCCn2c(=O)c3ccccc3n(Cc3ccccc3)c2=O)cc1OC | 1.18% | –
COc1cc(=O)n2c(c1C(=O)N(C)Cc1nccs1)CCN(Cc1ccc(Cl)cc1)CC2 | 1.54% | –
COc1ccc(C(=O)N2CCC3(CC2)CCN(c2ccccn2)CC3)cc1 | -0.552% | –

Structure (SMILES) | activation (PINK1 increase) | Potency
C[C@@H]1CN(Cc2ccc3c(c2)CN(Cc2ccc(Oc4ncccn4)cc2)CCO3)C[C@H](C)O1 | 0.0196% | –
O=C(NCCN1CCOCC1)c1cnn(-c2nccc(-c3cccs3)n2)c1C1CC1 | 1.85% | –
CC(=O)Nc1ccccc1-c1nc(CNC(=O)c2ccc(Cl)cc2)c(C)o1 | 0.266% | –
Cc1ccc(NC(=O)Nc2nnc(-c3ccncc3)s2)cc1 | – | 15.8 µM (active)
CCOc1ccc2nc(N3CCCN(CCCn4cccn4)CC3)nc(C)c2c1 | -0.633% | –
COc1ccc2cc(-c3nc(Cl)c4c5c(sc4n3)CC(C)CC5)c(=O)oc2c1 (centres undefined) | – | 15.8 µM (active)
CCC1CN(CCNC(=O)c2cccc(C)n2)Cc2cc(OC)ccc2O1 (centres undefined) | 0.509% | –
CCc1nc2cc(C(=O)NCC3CCS(=O)(=O)C3)cc(NC(=O)c3ccccc3OC)c2n1C (centres undefined) | 0.746% | –
CC(=O)Nc1cc(C(=O)N2CCc3c(Cl)cccc3C2)cc2ncn(CCc3ccccn3)c12 | -0.966% | –
O=C(Nc1ccccc1C(F)(F)F)c1nc(S(=O)(=O)Cc2ccccc2F)ncc1Cl | 3.33% | –
CCCCOc1ccc(C(=O)NO)cc1 | 1.55% | –
Cc1ccc(-c2ccc(C(=O)N3CCc4nnc(CNC(=O)c5ccccc5)n4CC3)cc2)cc1 | 0.715% | –
COc1ccccc1-c1ccnc(-n2ncc(C(=O)NCCCN3CCOCC3)c2C)n1 | 0.284% | –
COc1cc2nc(N3CCCN(C)CC3)nc(NC(C)C)c2cc1OC | 2.45% | –
c1ccc(CN2CCN(Cc3ccc4c(c3)CN(Cc3c[nH]c5ccccc35)CCO4)CC2)nc1 | -1.03% | –
COc1ccc(Cl)cc1-c1cc(C(=O)Nc2cc(OC)c(OC)c(OC)c2)[nH]n1 | -1.2% | –
CSc1nsc(NC(=O)Nc2ccccc2)n1 | – | 22.4 µM (active)
CN(Cc1cccc2ncccc12)C(=O)c1cnn(-c2nccc(-c3ccccc3F)n2)c1C1CC1 | -0.707% | –
Cc1cc(C)c(S(=O)(=O)NCCCN2CCOCC2)cc1Br | -1.42% [at 38.3 µM] | –
O=C(CN1Cc2ccccc2OC(c2ccccc2)C1)N1CCCCC1c1cccnc1 (centres undefined) | 0.558% | –
COCC(C)NC(=O)c1ccc(-n2nc(C(F)(F)F)cc2-c2cccs2)cc1 (centres undefined) | -2.38% | –
COCC(=O)Nc1cc(C(=O)N2CCCC(c3ccccc3)CC2)c2c(c1)nc(-c1ccncc1)n2C (centres undefined) | -0.433% | –
CC(C)(C)C1CCC(NC(=O)c2cnn3c2NC(=C2CC2)C=C3C(F)F)CC1 (centres undefined) | -0.21% | –
O=C(CCc1ccccc1)Nc1ccc(NC(=O)C2CC2)nc1 | -1.31% | –
COc1ccc(C(F)(F)F)cc1NC(=O)c1sc2nc(-c3cccs3)ccc2c1N | 16.7% | –
